{"source": "PubChem BioAssay AID2435", "about": "(The Scripps Research Institute Molecular Screening Center, 2010)", "note": "Screen size: about 320,000 compounds; about 1,000 (0.31%) were called active.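 How the source made its calls: active means activation above the mean of all tested compounds plus 3 SD, cutoff set per screening run (cut at about 20% in these data); inactive means the rest.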 What follows is part of a selection rich in actives, with near analogues and random picks from the rest."}
{"target": "Oxytocin receptor (Homo sapiens) (UniProt P30559)", "sequence (P30559 whole entry, looked up)": "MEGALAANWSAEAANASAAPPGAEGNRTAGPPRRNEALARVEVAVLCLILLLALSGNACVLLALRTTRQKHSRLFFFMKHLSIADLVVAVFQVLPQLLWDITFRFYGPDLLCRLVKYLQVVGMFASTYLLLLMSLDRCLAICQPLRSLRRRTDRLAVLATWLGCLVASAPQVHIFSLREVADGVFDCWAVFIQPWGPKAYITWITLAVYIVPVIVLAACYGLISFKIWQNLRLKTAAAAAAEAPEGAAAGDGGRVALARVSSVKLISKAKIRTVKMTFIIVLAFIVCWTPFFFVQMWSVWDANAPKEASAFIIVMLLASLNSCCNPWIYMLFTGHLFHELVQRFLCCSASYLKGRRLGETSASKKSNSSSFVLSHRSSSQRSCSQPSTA", "test": "human OXTR agonists, primary screen, fluorescence, CHO-OTR cells, Fluo-8 calcium (AID 2435);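 further: peak over basal fluorescence ratio from a 100 s FLIPR kinetic read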", "details": "Fluo-8 calcium fluorescence, at 3 µM, hits give high values, normalized: DMSO 0%, oxytocin 100%"}
{"smiles": "CCN(CC)CCC(c1cc(OC)c(OC)c(OC)c1)c1c(OC)cc(OC)c2c(-c3ccccc3)cc(=O)oc12", "note": "(stereo not given)", "activation": "2.08% (inactive)"}
{"smiles": "COc1cc(OC)c2ccc(=O)oc2c1C(CCN1CCN(c2ccccc2)CC1)c1ccc2c(c1)OCO2", "note": "(stereo not given)", "activation": "-1.49% (inactive)"}
{"smiles": "CCc1ccc(-c2nn(-c3ccccc3C)cc2C(=O)N2CCN(C3CCS(=O)(=O)C3)CC2)cc1", "note": "(stereo not given)", "activation": "2.09% (inactive)"}
{"smiles": "COc1ccccc1NC(=O)/C=C/C(N)=O", "activation": "0.46% (inactive)"}
{"smiles": "O=C(NCc1ccco1)/C(=C/c1cccc([N+](=O)[O-])c1)NC(=O)c1ccco1", "activation": "-0.34% (inactive)"}
{"smiles": "Cc1ccc(OS(=O)Nc2cccc3nccnc23)cc1", "note": "(stereo not given)", "activation": "0.23% (inactive)"}
{"smiles": "COc1cc(NC(=O)CN2C(=O)NC(C)(c3ccc(OC(F)F)cc3)C2=O)cc(OC)c1OC", "note": "(stereo not given)", "activation": "2.87% (inactive)"}
{"smiles": "Cc1ccc2c(c1)N(CC(=O)N1CCCc3ccccc31)C(=O)C(C)O2", "note": "(stereo not given)", "activation": "-1.51% (inactive)"}
{"smiles": "CCOC(=O)N/N=C1\\CC(C)S(=O)(=O)c2ccc(Cl)cc21", "note": "(stereo not given)", "activation": "-2.06% (inactive)"}
{"smiles": "Cc1nc(C(=O)NCc2ccccc2)sc1C1(C)CC(c2cccnc2)=NO1", "note": "(stereo not given)", "activation": "21.7% (active)"}
{"smiles": "C/C(=N\\NS(=O)(=O)c1ccc(Cl)cc1)c1ccc(NC(=O)c2ccco2)cc1", "activation": "24.5% (active)"}
{"smiles": "NC(=O)C1=C[C@@H](c2csc3ccccc23)C[C@@H](OCc2ccc(CO)cc2)O1", "activation": "5% (inactive)"}
{"smiles": "CCCn1nc2cc(C(=O)NCc3ccccc3)ccc2c1OCC", "activation": "-2.12% (inactive)"}
{"smiles": "CCOc1ccc(/C=C(/NC(=O)c2ccccc2)C(=O)NCCC(=O)O)cc1", "activation": "0.74% (inactive)"}
{"smiles": "COCCn1c(=O)[nH]c(=O)c2cc(C(=O)c3cc(OC)ccc3O)cnc21", "activation": "-0.31% (inactive)"}
{"smiles": "CSc1nnc(SCc2nc3sc(C(=O)O)c(C)c3c(=O)[nH]2)s1", "activation": "6.08% (inactive)"}
{"smiles": "CCOc1ccc(Cn2nnc(C(=O)NCc3ccccc3)c2N)cc1", "activation": "32% (active)"}
{"smiles": "Cc1ccc(-n2ncc3c(Nc4cccc(C(=O)O)c4)ncnc32)cc1", "activation": "-1.04% (inactive)"}
{"smiles": "CCC(C(=O)Nc1ccc(C(C)C)cc1)c1ccccc1", "note": "(stereo not given)", "activation": "41.5% (active)"}
{"smiles": "Cc1cccc(NC(=O)C(C)N2C(=O)C3C4CC(C(Br)C4Br)C3C2=O)c1", "note": "(stereo not given)", "activation": "8.44% (inactive)"}
{"smiles": "COC(=O)c1nn(-c2cccc(Cl)c2)ccc1=O", "activation": "0.3% (inactive)"}
{"smiles": "O=C(c1cccnc1)N1CCN(S(=O)(=O)c2cccs2)CC1", "activation": "0.18% (inactive)"}
{"smiles": "COC(=O)CN(c1nc(C)c(Cl)c(OC)n1)S(=O)(=O)c1ccc(C)cc1", "activation": "-1.64% (inactive)"}
{"smiles": "CCCn1nc(C(=O)N2CCCc3ccccc32)c2ccccc2c1=O", "activation": "-1.8% (inactive)"}
{"smiles": "Cc1cc(C(=O)NC2CCN(Cc3ccccc3)CC2)n[nH]1", "activation": "0.51% (inactive)"}
{"smiles": "Cc1ccc(NC(=O)C(CC(=O)O)C2CCCO2)c(C)c1", "note": "(stereo not given)", "activation": "-0.43% (inactive)"}
{"smiles": "Cn1cccc1C1(C(F)(F)F)NCCNC1=O", "note": "(stereo not given)", "activation": "1.22% (inactive)"}
{"smiles": "CC(Oc1ccc2ccccc2c1)C(=O)NNC(=S)NC(=O)c1ccco1", "note": "(stereo not given)", "activation": "33.9% (active)"}
{"smiles": "CCOC(=O)CC1C(=O)NCCN1c1nc2c(C)cccn2c(=O)c1/C=C1\\SC(=S)N(C(C)CC)C1=O", "note": "(stereo not given)", "activation": "23.3% (active)"}
{"smiles": "c1ccc(-c2cc3c(NCC4COc5ccccc5O4)ncnc3s2)cc1", "note": "(stereo not given)", "activation": "-2.32% (inactive)"}
{"smiles": "Cc1cc(N)n2nc(-c3ccc(C(C)(C)C)cc3)cc2n1", "activation": "-1.18% (inactive)"}
{"smiles": "Cc1cccc(NC(=S)NCCc2ccc(Cl)cc2)c1C", "activation": "-1.48% (inactive)"}
{"smiles": "COc1ccc(OCCCn2cccc2/C=C2/C(=N)N3OC(C)=CC3=NC2=O)cc1", "activation": "1.35% (inactive)"}
{"smiles": "CCCc1nc2ccccc2c(C(=O)OCc2nnc(-c3cc(OC)c(OC)c(OC)c3)o2)c1CC", "activation": "0.34% (inactive)"}
{"smiles": "CCN(CC)CCCNC(=O)CCc1ccccc1", "activation": "-0.47% (inactive)"}
{"smiles": "CCOC(=O)/C=c1\\s/c(=C\\c2ccc(C#N)cc2)c(=O)n1CC(=O)Nc1cccc(C)c1C", "activation": "0.18% (inactive)"}
{"smiles": "Brc1ccc(C2=CC(c3ccco3)n3ncnc3N2)cc1", "note": "(stereo not given)", "activation": "16.4% (inactive)"}
{"smiles": "COCCCNC(=S)NC(=O)c1ccccc1", "activation": "0.86% (inactive)"}
{"smiles": "COc1ccccc1NC(=O)CCCc1c[nH]c2ccccc12", "activation": "-0.34% (inactive)"}
{"smiles": "COC(=O)c1ccc(COC(=O)C2CCN(S(=O)(=O)c3c(Cl)cccc3Cl)CC2)o1", "activation": "0.45% (inactive)"}
{"smiles": "N#CCCN(C(=O)COC(=O)c1ccc2c(c1)OCCO2)c1ccccc1", "activation": "1.54% (inactive)"}
{"smiles": "CCN(CC)c1ccc(C(=O)Nn2c(C)nc3ccccc3c2=O)cc1", "activation": "3.66% (inactive)"}
{"smiles": "Cc1ccc2c(c1)N(CC(=O)N1CCC(C)CC1)C(=O)c1cccnc1O2", "activation": "1.7% (inactive)"}
{"smiles": "Cc1cc2nc3c(=O)n(Cc4ccccc4)c(=O)[nH]c3nc2cc1N", "activation": "52.9% (active)"}
{"smiles": "CNC[C@H](CC1CCCCC1)NC[C@H](NCCC1CCCC1)[C@H](C)O", "activation": "3.53% (inactive)"}
{"smiles": "CC(=O)Oc1ccccc1C(=O)Nc1ncc([N+](=O)[O-])s1", "activation": "20% (active)"}
{"smiles": "CC(=O)Nc1ccccc1Sc1ccc2c3c(cccc13)C(=O)N(c1ccc(C)cc1)C2=O", "activation": "-0.75% (inactive)"}
{"smiles": "COC(=O)Cc1cc(=O)oc2c(C)c(O)ccc12", "activation": "3.75% (inactive)"}
{"smiles": "CCCCCN(C(=O)CCC(=O)OCC(=O)NCc1ccc(OC)cc1)c1c(N)n(CCCC)c(=O)[nH]c1=O", "activation": "-0.95% (inactive)"}
{"smiles": "Nc1ccc2nc3c(=O)[nH]c(=S)[nH]c3nc2c1", "activation": "35.4% (active)"}
{"smiles": "C=CCOc1cccc(C2C(C(=O)c3ccc(C)o3)=C(O)C(=O)N2CCCn2ccnc2)c1", "note": "(stereo not given)", "activation": "-0.44% (inactive)"}
{"smiles": "C=CCN(C(=O)Nc1ccc2oc(C)nc2c1)c1ccccc1", "activation": "-0.77% (inactive)"}
{"smiles": "O=c1c2ccccc2nc2n1C(CSc1ccc(Cl)cc1)CN2", "note": "(stereo not given)", "activation": "25.6% (active)"}
{"smiles": "Cc1cc(F)ccc1N1CCC(N2CCN(C)C(CCO)C2)CC1", "note": "(stereo not given)", "activation": "0.09% (inactive)"}
{"smiles": "COc1ccc(C(=O)NNC(=O)c2cc(C)[nH]n2)cc1", "activation": "-1.68% (inactive)"}
{"smiles": "COc1ccc(Cl)cc1NC(=O)NCC1CCN(Cc2ccccc2F)CC1", "activation": "19.8% (active)"}
{"smiles": "Cc1ccc(S(=O)(=O)N(CC(=O)NN=C2CCN(C)CC2)c2ccc(F)cc2)cc1", "activation": "-1.6% (inactive)"}
{"smiles": "Cc1ccc(-c2nn(-c3ccccc3)cc2C(=O)NC2CCC(O)CC2)cc1", "note": "(stereo not given)", "activation": "0.66% (inactive)"}
{"smiles": "COc1ccc(C(=O)NC(=S)NNC(=O)c2c(-c3ccccc3)noc2C)cc1", "activation": "46.7% (active)"}
{"smiles": "Cc1nc(C(=O)Nc2ccc(Cl)cc2)sc1C1(C)CC(c2ccccc2)=NO1", "note": "(stereo not given)", "activation": "0.47% (inactive)"}
{"smiles": "CC1=CC(=C(C#N)c2nc3ccccc3s2)C=C(C)N1c1ccc(F)cc1F", "activation": "0.27% (inactive)"}
{"smiles": "CN(C)CCN(C(=O)C1=COCCO1)c1nc2ccc(Cl)cc2s1", "activation": "1.72% (inactive)"}
{"smiles": "CCCC(O)(c1ccc(OC)cc1)C(CN(C)C)c1ccccc1", "note": "(stereo not given)", "activation": "1.32% (inactive)"}
{"smiles": "CCN1/C(=C\\c2ccc3ccccc3[n+]2CC)Sc2cc(C)ccc21", "activation": "23.2% (active)"}
{"smiles": "Cc1oc2nc(SCC(=O)Nc3ccc(S(N)(=O)=O)cc3)nc(NC(=O)c3ccccc3)c2c1C", "activation": "0.48% (inactive)"}
{"smiles": "COc1ccc(Cn2c(O)c(/C=C3/C=CC=N3)c(=O)[nH]c2=O)cc1", "activation": "-0.07% (inactive)"}
{"smiles": "Cn1c(=O)c(=O)n(C)c2cc(S(=O)(=O)CCC(=O)N3CCCCC3)ccc21", "activation": "-0.07% (inactive)"}
{"smiles": "Cc1nc(CC(=O)NNS(=O)(=O)c2ccc(F)c(Cl)c2)cs1", "activation": "-0.41% (inactive)"}
{"smiles": "COc1ccc(NS(=O)(=O)c2ccc(NC(=O)c3ccc(N(C)S(C)(=O)=O)cc3)cc2)cc1", "activation": "2.34% (inactive)"}
{"smiles": "CC(=O)c1ccc(NC(=O)c2sc3nc4n(c(=O)c3c2C)CCCCC4)cc1", "activation": "7.14% (inactive)"}
{"smiles": "CCOC(=O)C1=C(NC(=S)NC(=O)c2ccccc2)c2ccccc2CC1(C)C", "activation": "25.1% (active)"}
{"smiles": "COc1ccc(C2C=C(c3ccc(Br)cc3)Nc3nc(NS(C)(=O)=O)nn32)cc1", "note": "(stereo not given)", "activation": "20.5% (active)"}
{"smiles": "O=C(O)/C=C/c1ccc(OCCCF)cc1", "activation": "0.01% (inactive)"}
{"smiles": "CC1CCN(CCC(=O)Nc2ccccc2)CC1", "activation": "-0.16% (inactive)"}
{"smiles": "O=S(=O)(c1cccc(Cn2nnc(-c3ccc(F)cc3)n2)c1)N1CCOCC1", "activation": "18.4% (inactive)"}
{"smiles": "C=C(C)CSc1nnc(-c2ccc(C)cc2)n1N", "activation": "-2.48% (inactive)"}
{"smiles": "Cc1ccc(CNC(=O)c2cccc3c2C(=O)c2ccc(N4CCC(C)CC4)cc2S3(=O)=O)cc1", "activation": "40.5% (active)"}
{"smiles": "Cc1ccc(S(=O)(=O)N2CCN(C(=O)N3CCOCC3)CC2)c(C)c1", "activation": "0.27% (inactive)"}
{"smiles": "O=C1/C(=C\\c2ccsc2)NC(=S)N1c1ccccc1", "activation": "0.14% (inactive)"}
{"smiles": "CCc1c(C)sc(NC(=O)OC)c1C(=O)N1CCOCC1", "activation": "-0.45% (inactive)"}
{"smiles": "O=C(Cn1c(-c2ccc(Cl)cc2)noc1=O)N1CCN(c2ccccc2F)CC1", "activation": "2.36% (inactive)"}
{"smiles": "Cc1cc(S(=O)(=O)N2CCOCC2)ccc1OCC(=O)Nc1cccc(C(F)(F)F)c1", "activation": "0.91% (inactive)"}
{"smiles": "Nc1ncnc2c1ncn2[C@@H]1O[C@H](CNCc2cccn2-c2nccs2)[C@@H](O)[C@H]1O", "activation": "-0.14% (inactive)"}
{"smiles": "Cn1c2ccccc2c(=O)c2c(=O)n(Cc3ccco3)c(COc3ccccc3)nc21", "activation": "1.8% (inactive)"}
{"smiles": "COc1cc(NC(=O)NCC2CCN(Cc3ccc(C)cc3)CC2)cc(OC)c1OC", "activation": "1.34% (inactive)"}
{"smiles": "COCCC(=O)Nc1ccc2c(c1)CN(C(=O)CCOC)CC2", "activation": "0.4% (inactive)"}
{"smiles": "CC(C)(C)NCC(O)COc1cccc2[nH]c(=O)[nH]c12", "note": "(stereo not given)", "activation": "-0.01% (inactive)"}
{"smiles": "CN(C)c1ccc(/C=C2\\NC(=S)N(Cc3ccccc3)C2=O)cc1", "activation": "51.8% (active)"}
{"smiles": "CC1CCCN(CCCNC(=O)CN2C(=O)COc3ccc(S(=O)(=O)N4CCOCC4)cc32)C1", "note": "(stereo not given)", "activation": "0.7% (inactive)"}
{"smiles": "c1ccc2c(c1)OCC(CNc1ncnc3nc[nH]c13)O2", "note": "(stereo not given)", "activation": "80.8% (active)"}
